Screening data as filed in PubChem BioAssay.
D1 PAM: enhances dopamine response at the human D1 receptor | P21728 | HEK293 TREx D1 cells, calcium flux, dopamine EC20 potentiation | potentiation, % at 10 µM | 360,000 tested, 0.036% active; in the data active = potentiation above about 30%
Target sequence (P21728 whole entry, looked up): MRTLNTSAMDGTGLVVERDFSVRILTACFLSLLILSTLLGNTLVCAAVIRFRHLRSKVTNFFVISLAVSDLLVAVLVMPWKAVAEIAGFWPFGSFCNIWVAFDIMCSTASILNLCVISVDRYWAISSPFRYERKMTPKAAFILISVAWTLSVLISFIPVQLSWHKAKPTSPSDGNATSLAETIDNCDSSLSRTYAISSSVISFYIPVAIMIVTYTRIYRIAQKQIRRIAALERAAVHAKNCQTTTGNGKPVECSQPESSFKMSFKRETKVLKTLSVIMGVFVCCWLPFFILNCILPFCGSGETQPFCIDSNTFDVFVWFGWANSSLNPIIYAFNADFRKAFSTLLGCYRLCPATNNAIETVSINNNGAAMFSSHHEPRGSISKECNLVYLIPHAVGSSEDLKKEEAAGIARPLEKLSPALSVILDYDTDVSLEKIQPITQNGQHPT
D3 ag: D3 dopamine receptor (human) agonism; max activation, %; P35462; 410,000 tested, 0.58% active; D3R DiscoveRx beta-arrestin cells, luminescence, 90 min; in the data active = max activation above about 30%
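Cells at 1500/well, incubated overnight, then treated with pinned compounds (dopamine as control) for 90 min at 37 degrees C. DiscoveRx reagent added for 30 - 60 minutes at room temperature; luminescence read.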
D3 antag: blocks the human D3 dopamine receptor; D3R cells, DiscoveRx beta-arrestin luminescence, antagonist mode; hits give low values; 360,000 tested, 2.5% active; P35462; max response, negative = inhibition, %; AID 652054; in the data active = max response below about -50%; inconclusive = no clear call, values can overlap the other calls
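Cells plated overnight at 1500 cells/well, then exposed to library compounds with dopamine controls for 90 minutes at 37 degrees C. DiscoveRx reagent added for 30–60 minutes at room temperature; luminescence read, quantitative HTS format.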
D1 antagonist: blocks dopamine activation of the human D1 receptor; P21728; HEK293 TREx D1 cells, calcium flux, dopamine EC80; hits give low values; activity change, negative = inhibition, % at 10 µM; 360,000 tested, 3.2% active; AID 504652; in the data active = activity change below about -30%
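Antagonism measured as reduced calcium response to an EC80 dopamine addition following 180 s compound pre-read; cells were inducible HEK293 Trex D1 plated overnight at 30 C, read kinetically at 1 cycle/sec.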
D1 agonist: agonists of human D1 dopamine receptor; activation, % at 2 µM; P21728; 360,000 tested, 1% active; HEK293 T-REx D1 cells, calcium flux, agonist mode; in the data active = activation above about 30%
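Inducible HEK293 T-REx D1 cells, force-coupled to calcium signalling, were plated at 4000 cells/well with tetracycline and held overnight at 30 C. After no-wash calcium dye loading, compound-evoked calcium rise over 180 s flagged agonists.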
Numbers stand for hits; n = inactive; u = inconclusive; x = no result shown. Most compounds without a hit are left out; they make up all but 6% or so of the library.

SMILES	D1 PAM	D3 ag	D3 antag	D1 antagonist	D1 agonist
CN(C)c1ccc(NC(=O)CCSc2nc(-c3ccco3)cc(C(F)(F)F)n2)cc1	n	n	x	-33	n
CCc1ccccc1NC(=O)CCc1c(C)nc2cc(-c3ccccc3)nn2c1C	n	n	x	n	n
CCCN1CCC(C(=O)NC(c2ccc(F)cc2)c2ncccc2C)CC1 (stereo unspecified)	x	n	-57	x	x
O=C1NC(=S)S/C1=C/c1ccc(N2CCOCC2)o1	n	n	n	n	n
CNC[C@H](CC1CCCCC1)NC[C@H](CO)NCCc1cccc(C(F)(F)F)c1	n	n	-84	n	n
COc1ccc(C2NC(=S)N3C(c4ccc(OC)c(OC)c4)NC(=S)N23)cc1OC (stereo unspecified)	x	n	x	x	x
CCCCNCCOc1ccccc1-c1ccccc1	n	n	-99	n	n
COc1ccccc1NC(=O)NC1CCCc2ccccc21 (stereo unspecified)	n	n	n	n	n
Cc1noc2c1C(c1ccc(N(C)C)cc1)C1=C(CC(C)(C)CC1=O)N2 (stereo unspecified)	n	n	-78	n	n
Nc1nc2ccccc2n1CCOc1ccccc1Cl	n	n	n	-36.2	n
CCCc1nc2ccccc2n1CCOC	n	n	n	n	n
Cc1ccccc1CSc1cn(CC(=O)N2CCCCCC2)c2ccccc12	n	n	x	n	n
COC(C[C@H](O)C[C@@H](O)COCc1ccccc1)OC	n	n	-107	n	n
Cc1cccc(-c2cnc(C(O)c3ccc(-c4ccccc4)cc3)[nH]2)c1 (stereo unspecified)	x	n	n	x	x
CCNc1ccc(-c2nc(-c3ccncc3)no2)cc1[N+](=O)[O-]	n	n	x	n	n
COC(=O)C1C(=O)N(S(=O)(=O)c2ccc([N+](=O)[O-])cc2)c2ccccc21 (stereo unspecified)	x	n	n	x	x
COC(=O)c1cc(S(=O)(=O)NCc2ccccc2OC)cn1C	n	n	n	-48	n
Cc1cc(C)n(-c2nnc(N3CCN(c4ccc(F)cc4)CC3)nn2)n1	n	n	n	-41.9	n
CCCCc1ccc(NC(=S)NCc2cccs2)cc1	n	n	n	-32	n
OC(CNC1CCCCC1)CON=C1CCSc2c(Cl)cccc21 (stereo unspecified)	x	n	-66	x	x
S=C(Nc1ccccc1Cl)NC1CC2CCCC(C1)N2C1CC1 (stereo unspecified)	n	n	n	-54	n
Cc1ccc(CNC(=S)Nc2ccc(C)c([N+](=O)[O-])c2)cc1	n	n	n	-31	38
O=C(Nc1ccccc1F)c1nc(S(=O)(=O)Cc2ccccc2F)ncc1Cl	n	n	x	-45	n
CC(C)C(NS(=O)(=O)c1ccc2c(c1)oc(=O)n2C)C(=O)NCCc1ccc(Cl)cc1 (stereo unspecified)	n	n	x	n	n
COc1cccc2c1C(=O)c1c(O)c3c(c(O)c1C2=O)C[C@@](O)(C(C)=O)C[C@@H]3O[C@H]1C[C@H](N)[C@H](O)[C@H](C)O1	n	n	-78	n	44
SMILES	D1 PAM	D3 ag	D3 antag	D1 antagonist	D1 agonist
CCOc1ccc(CCNC(=O)CN2C(=O)NC3(CCCC3)C2=O)cc1OCC	n	n	n	-39	n
Cc1cc(C)n(CCCNC(=O)c2ccco2)n1	n	n	n	-31	n
Cc1cc(OCC(=O)N2CCN(c3ccccc3)CC2)c2c(C)cc(=O)oc2c1	n	n	n	n	n
COc1cc(OC)cc(C(=O)NC(C(=O)Nc2ccc3c(c2)OCO3)C(C)C)c1 (stereo unspecified)	x	n	n	n	n
COc1ccc(C(CNC(=O)c2oc3cc(Br)ccc3c2C)N2CCCCC2)cc1 (stereo unspecified)	n	n	-86	n	n
CCCc1cc(=O)oc2c(CN(CC)CC)c(O)c(Cl)cc12	n	n	n	-44	n
CN(Cc1c(O)ccc2c1oc(=O)c1ccccc12)C1CCCCC1	n	n	-57	n	n
CC(=O)Nc1ccc(SCC(=O)N(C)C2CCS(=O)(=O)C2)cc1 (stereo unspecified)	n	n	-59	n	n
CC(=O)c1cc2cccc(OC3(C)CCN(Cc4ccc(-c5ccccn5)cc4)C3)c2o1 (stereo unspecified)	x	n	-53.2	x	x
CCN(CC)CCC=C(c1cccs1)c1cccs1	x	n	-53.6	x	x
CN1c2ccccc2C(O)=C(C(=S)Nc2ccccc2)S1(=O)=O	n	n	-85.5	n	n
Cc1ccccc1NC(=O)c1ccc(CN2CCc3ccccc3C2)cc1	n	n	-76	n	n
